Results filed as inconclusive are left out. Calls of active or inactive are those of the source. The call rests on the fitted dose curve; in most records, active means well fitted curve in the direction sought with a large enough effect; inconclusive means small, poorly fitted or top-dose-only effect, or another doubt; inactive means no such curve, though single readings can be large; an effect the other way counts as inactive or inconclusive.
What was measured:
[1] = molecular target: Endonuclease 4 (Escherichia coli (strain K12)) (UniProt P0A6C1); assay: Counterscreen for APE1 Inhibitors: qHTS Validation Assay for Inhibitors of Endonuclease IV (AID 1708); conditions: E. coli endonuclease IV, DNA cleavage fluorescence; series mostly up to 57.1 µM
Summary of the method: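 Enzyme (2 nM) + compound, 15 min RT; add 50 nM TAMRA/BHQ-2 THF-site dsDNA; kinetic read ex525/em598, 3 reads/60 s; activity = read 3 − read 1. Buffer Tris pH 7.5, 50 mM NaCl, 2 mM MgCl2, DTT, Tween-20.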

[2] = qHTS for differential inhibitors of proliferation of Plasmodium falciparum line 3D7 (AID 1876); further: potency means the concentration at half of the fitted maximal effect; conditions: P. falciparum 3D7 proliferation inhibition; series mostly up to 28.7 µM
[3] = qHTS for differential inhibitors of proliferation of Plasmodium falciparum line D10 (AID 1877); conditions: series mostly up to 28.7 µM;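 further: parasites grown with compound for 72 h before DNA staining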; further: potency means the concentration at half of the fitted maximal effect
[4] = qHTS for differential inhibitors of proliferation of Plasmodium falciparum line W2 (AID 1883); conditions: Potency: Plasmodium falciparum W2 proliferation inhibition; series mostly up to 28.7 µM;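 further: parasites grown with compound for 72 h before lysis and staining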; further: potency means the concentration at half of the fitted maximal effect
[5] = qHTS for differential inhibitors of proliferation of Plasmodium falciparum line HB3 (AID 1886); conditions: Potency: Plasmodium falciparum HB3 proliferation inhibition; series mostly up to 28.7 µM;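 further: parasites grown with compound for 72 h before SYBR Green readout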; further: potency means the concentration at half of the fitted maximal effect
[6] = Quantitative high throughput screen for delayed death inhibitors of the malarial parasite plastid, 96 hour incubation (AID 488745); conditions: Plasmodium falciparum growth; series mostly up to 28.7 µM; further: nearly all actives have a fitted effect of over 70% in size; further: potency means the concentration at half of the fitted maximal effect
Summary of the method: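 Decreased firefly luciferase luminescence indicates inhibited growth of reporter-integrated P. falciparum after two generations (96 h, 37 C, 5% CO2). Infected erythrocytes at 0.1% parasitemia, 2% hematocrit, in Albumax-supplemented RPMI 1640.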

[7] = Quantitative high throughput screen for delayed death inhibitors of the malarial parasite plastid, 48 hour incubation (AID 488752); conditions: Plasmodium falciparum growth; series mostly up to 28.7 µM; further: nearly all actives have a fitted effect of over 65% in size; further: potency means the concentration at half of the fitted maximal effect
Summary of the method: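 One-generation (48 h) growth assay: a decrease in luciferase signal from an integrated reporter in P. falciparum-infected red cells (0.1% parasitemia, 2% hematocrit) after compound exposure at 37 C indicates parasite inhibition.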

[8] = molecular target: Voltage-gated inwardly rectifying potassium channel KCNH2 (Homo sapiens) (UniProt Q12809); assay: qHTS Assay for Small Molecule Inhibitors of the Human hERG Channel Activity (AID 588834); conditions: U2OS BacMam hERG, FluxOR thallium flux fluorescence; series mostly up to 92.2 µM;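 further: lower thallium flux fluorescence means stronger hERG block; nearly all actives have a fitted effect of over 50% in size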; further: potency means the concentration at half of the fitted maximal effect
Summary of the method: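 Homogeneous FluxOR thallium flux assay using hERG-expressing U2OS cells (BacMam). Compound treatment about 10 minutes preceded stimulation; reduced fluorescence taken as channel block.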

[9] = molecular target: Ferritin light chain (Equus caballus) (UniProt P02791); assay: qHTS Validation Assay for Identification of Novel General Anesthetics (AID 2323); conditions: horse apoferritin, anesthetic-site fluorescent probe displacement; series mostly up to 76.9 µM
Summary of the method: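 Normalized fluorescence response, scaled between free 1-AMA and 1-AMA/apoferritin complex, fitted to a four-parameter Hill equation for concentration-effect values. Binding mix: 10 uM horse-spleen apoferritin, 50% saturated 1-AMA in PBS; read 380/535 nm after 10 min.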

Measured: Potency

Chain of Voltage-gated inwardly rectifying potassium channel KCNH2 (Homo sapiens) (Q12809 whole entry, looked up): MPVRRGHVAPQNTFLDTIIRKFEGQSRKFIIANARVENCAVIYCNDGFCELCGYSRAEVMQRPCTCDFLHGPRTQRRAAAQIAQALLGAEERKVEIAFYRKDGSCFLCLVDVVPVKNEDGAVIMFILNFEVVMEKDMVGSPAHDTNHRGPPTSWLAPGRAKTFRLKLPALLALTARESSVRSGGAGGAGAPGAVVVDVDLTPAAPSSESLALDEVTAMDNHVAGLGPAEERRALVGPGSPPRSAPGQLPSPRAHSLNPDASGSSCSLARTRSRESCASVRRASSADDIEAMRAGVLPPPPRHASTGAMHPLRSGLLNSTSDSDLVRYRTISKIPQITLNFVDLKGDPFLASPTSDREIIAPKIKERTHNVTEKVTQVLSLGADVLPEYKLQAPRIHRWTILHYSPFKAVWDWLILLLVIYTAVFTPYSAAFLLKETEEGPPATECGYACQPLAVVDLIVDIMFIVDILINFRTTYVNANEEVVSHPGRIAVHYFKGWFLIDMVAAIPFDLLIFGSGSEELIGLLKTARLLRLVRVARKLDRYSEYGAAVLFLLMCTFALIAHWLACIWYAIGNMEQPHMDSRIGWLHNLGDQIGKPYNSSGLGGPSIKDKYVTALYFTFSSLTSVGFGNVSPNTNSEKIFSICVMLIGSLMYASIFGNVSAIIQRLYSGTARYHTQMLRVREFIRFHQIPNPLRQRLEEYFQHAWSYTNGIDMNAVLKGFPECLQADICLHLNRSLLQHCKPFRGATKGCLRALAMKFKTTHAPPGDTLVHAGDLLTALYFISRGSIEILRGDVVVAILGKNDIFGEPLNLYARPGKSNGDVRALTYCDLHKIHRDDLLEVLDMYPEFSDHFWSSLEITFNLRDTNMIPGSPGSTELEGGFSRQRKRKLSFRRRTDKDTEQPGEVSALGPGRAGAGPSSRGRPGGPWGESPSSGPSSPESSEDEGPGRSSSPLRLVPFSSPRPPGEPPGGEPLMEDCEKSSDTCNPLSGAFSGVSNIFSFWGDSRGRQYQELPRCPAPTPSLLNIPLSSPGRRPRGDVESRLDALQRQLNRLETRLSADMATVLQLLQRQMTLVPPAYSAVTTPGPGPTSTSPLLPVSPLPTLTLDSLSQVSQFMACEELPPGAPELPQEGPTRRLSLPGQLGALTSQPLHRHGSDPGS
Chain of Ferritin light chain (Equus caballus) (P02791 2-175 limits assumed): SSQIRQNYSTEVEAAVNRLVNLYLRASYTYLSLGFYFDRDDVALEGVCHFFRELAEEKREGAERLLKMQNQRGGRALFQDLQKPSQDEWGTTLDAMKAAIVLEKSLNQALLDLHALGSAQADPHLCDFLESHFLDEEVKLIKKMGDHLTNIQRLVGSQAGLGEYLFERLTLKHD

CCCCN1C2CCC1CC(OC(c1ccc(F)cc1)c1ccc(F)cc1)C2 (stereo not given)
active: [2] 891 nM | [3] 2240 nM | [4] 631 nM | [5] 1000 nM | [6] 1850 nM | [7] 7380 nM | [8] 89.1 nM
inactive: [1]

CC1Cc2cc3c(cc2C(c2ccc(N)cc2)=NN1)OCO3 (stereo not given)
active: [4] 2240 nM
inactive: [1] | [3] | [9] | [6] | [7]

C[C@H]1OC[C@@H](C[N+](C)(C)C)O1
inactive: [1] | [2] | [3] | [4] | [5] | [9] | [6] | [7] | [8]

CCN(CC)C(=O)N[C@@H]1C[C@@H]2c3cccc4[nH]cc(c34)C[C@H]2N(C)C1
inactive: [9]
active: [2] 398 nM | [4] 891 nM | [5] 891 nM | [6] 1170 nM

C#CCN(C)C(C)Cc1ccccc1 (stereo not given)
inactive: [1] | [2] | [3] | [4] | [5] | [6] | [7] | [8]

CCCN(CCC)[C@@H]1CCc2c(F)ccc(O)c2C1
active: [2] 1580 nM | [3] 2240 nM | [4] 891 nM | [5] 1410 nM | [6] 2620 nM | [7] 2620 nM
inactive: [1] | [9] | [8]

CCCN(CCC)C(=O)Cc1c(-c2ccc(Cl)cc2)nc2c(Cl)cc(Cl)cn12
inactive: [1] | [5] | [6] | [7] | [8]

NCC#Cc1ccccc1
active: [4] 12600 nM
inactive: [1] | [2] | [3] | [5] | [9] | [6] | [7] | [8]

CCCN1CCC[C@@H]2Cc3n[nH]cc3C[C@H]21
inactive: [1] | [2] | [3] | [5] | [9] | [6] | [7]

C[C@]12CC[C@H]3[C@@H](CCC4C[C@H](O)CC[C@@]43C)[C@@H]1CC[C@@H]2O (stereo not given in full)
inactive: [1] | [2] | [3] | [4] | [5] | [6] | [7] | [8]

CC(C)(O)C1C2OC(=O)C1[C@]1(O)C[C@H]3O[C@]34C(=O)O[C@H]2[C@]14C (stereo not given in full) (tested in a mixture with another compound)
inactive: [2] | [3] | [4] | [5] | [9] | [6] | [7]

CC12CCC3C(CCC4=C(O)C(=O)CCC43C)C1CCC2=O (stereo not given)
inactive: [1] | [2] | [3] | [9] | [6] | [7] | [8]

CCCN1CCCC(c2cccc(O)c2)C1 (stereo not given)
active: [4] 8910 nM
inactive: [1] | [2] | [3] | [5] | [9] | [6] | [7] | [8]

Oc1ccc2c3c1O[C@H]1[C@@H](O)CC[C@@]4(O)C(C2)N(CC2CCC2)CCC314 (stereo not given in full)
active: [8] 5010 nM
inactive: [1] | [2] | [3] | [5] | [9]

COC(=O)C(N)CCCN=C(N)N[N+](=O)[O-] (stereo not given)
inactive: [2] | [3] | [4] | [5] | [9] | [6] | [7] | [8]

CCNC(=O)[C@H]1O[C@@H](n2cnc3c(N)ncnc32)[C@H](O)[C@H]1O
inactive: [1] | [2] | [3] | [4] | [5] | [9] | [6] | [7] | [8]
